Assay results: PubChem BioAssay AID504706 (National Center for Advancing Translational Sciences (NCATS), 2011)
Among all 320,000 compounds or so, about 200 (0.062%) were called active. About 6% were inconclusive and are not listed. The call rests on the fitted dose curve; in most records, active means well fitted activation curve with a large enough effect; inconclusive means small, poorly fitted or top-dose-only effect; inactive means no such curve, though single readings can be large or run the other way. The full list was thinned out, with actives kept by preference.

Assay: qHTS assay for re-activators of p53 using a Luc reporter; further: nearly all actives have a fitted effect of over 45% in size; on activity change, positive = activation: % of control where 0% means no effect
Settings: H1299 p53-A138V BP100-luciferase reporter, luminescence, 24 h; series mostly up to 92.2 µM; activity change, positive = activation: at the top concentration
How it was run: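 H1299 (p53-null), stable ts p53-A138V + BP100-Luc; 1000 cells/well, Opti-MEM/10% FBS; cpd 4 pt, 1:5; 24 h, 37 deg C, 5% CO2; detection reagent 10 min RT; luminescence.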
Potency means the concentration at half of the fitted maximal effect.

Activity change, positive = activation, inactive:
O=C(NCC#CCSc1nnc(-c2cccc3ccccc23)o1)c1cccs1 4.19%
CCN(C(=O)COC(=O)CCC(=O)c1cccs1)C1CCCCC1 -2.62%
O=C(NCCC(=O)N1O[C@@H]2C=C[C@H]1C2)OCC1c2ccccc2-c2ccccc21 -4.81%
COc1ccc(-c2nc3cc(C)ccn3c2NC2CCCCC2)cc1SC1CCCCC1 3.29%
CCOC(=O)C1CCN(C(=O)CN2C(=O)NC(C)(c3ccc4cc(OC)ccc4c3)C2=O)CC1 (configuration not stated) -3.98%
O=C1[C@@H](c2ccccc2)[C@@H](c2ccccc2)N1c1cccnc1 -20.3%
CC1O[C@@H](OC2C(O)C(C)O[C@H](OC(=O)[C@]34CCC(C)(C)C[C@H]3C3=CCC5[C@@]6(C)CC(O)C(O[C@@H]7OC(CO)C(O)[C@@H](O)[C@@H]7O)[C@@](C)(C(=O)O)C6CC[C@@]5(C)[C@]3(CO)CC4)C2O[C@H]2OC(C)[C@@H](O[C@@H]3OCC(O[C@@H]4OC(CO)C(O)[C@H](O)C4O)[C@@H](O)[C@@H]3O)[C@H](O)C2O)C(O)C(O)C1O (some centres not stated) 2.19%
COc1cc(C(=O)OCc2cc(=O)n3ccsc3n2)ccc1OC(C)C 24.6%
O=C1CCC/C=C\C[C@@H](CC(=O)N(CCO)Cc2ccccc2)C(=O)NCCO1 7.41%
COc1ccc(CNc2nc(NCc3ccc(OC)cc3)c3ncn(C4CCCC4)c3n2)cc1 9.86%
C#CCOCCOCCOCCNc1nc(N2CCN(C(=O)[C@H](CCC(=O)O)n3cc(CN)nn3)CC2)nc(N2CCN(C(=O)[C@H](CCC(=O)O)n3cc(CN)nn3)CC2)n1 -3.28%
CC[C@]1(C(=O)OC)[C@H]2C(=O)N(Cc3ccccc3)C(=O)[C@H]2[C@H]2CN=C(SCc3ccc(C#N)cc3)N21 -2.09%
Cc1cccc(C)c1Nc1nnc(SCC(=O)NCCCN2CCCC2=O)s1 3.39%
COc1cc(NC(=O)c2[nH]cnc2C(N)=O)cc(C(=O)Nc2cccc(C(F)(F)F)c2)c1 -11.8%
CN(c1ccccc1)S(=O)(=O)c1cc(C(=O)N2CCN(c3ncccn3)CC2)ccc1Cl -1.11%
CN(C(=O)CSc1cccc[n+]1[O-])C1CCCCC1 12.6%
CCn1c(=S)[nH]c2cc(S(=O)(=O)N3CCOCC3)ccc21 -13.9%
COc1cc2c(-c3ccc4c(c3)OCO4)c(-c3ccsc3)oc(=O)c2cc1OC 2.64%
CN1C(=O)[C@H]2[C@@H](/C=C/c3ccccc3)N3C(=O)CN(Cc4ccc(-c5ccccc5)cc4)C(=O)[C@@]3(C)[C@H]2C1=O 0.747%
Cc1ccc(NC(=O)C2CCC(C(C)(C)C)CC2)cc1S(=O)(=O)N1CCOCC1 (configuration not stated) 11.4%
C[C@@H]1CN([C@H](C)CO)C(=O)c2cc(NC(=O)NC3CCCCC3)ccc2O[C@H]1CN(C)S(C)(=O)=O 2.47%
CC[C@]12c3[nH]c4cc(CCC(=O)N(C)C)ccc4c3CCN1C(=O)[C@@H](CC(=O)NCC13CC4CC(CC(C4)C1)C3)C[C@@H]2C(=O)N1CCN(C(=O)C2CC2)CC1 7.54%
COc1ccc(CNC(=O)C[C@H]2C[C@H](C(=O)N3CCOCC3)[C@@]3(C)c4[nH]c5cc(CCC(=O)N(C)C)ccc5c4CCN3C2=O)cc1OC 12.8%
CC[C@]12c3[nH]c4cc(CCC(=O)N(C)C)ccc4c3CCN1C(=O)[C@@H](CC(=O)NCCCn1ccnc1)C[C@@H]2C(=O)N1CCN(C(=O)C2CC2)CC1 -3.3%
COc1cc(OC)cc(C(=O)NC(C(=O)N2CCC2)C(C)C)c1 (configuration not stated) -1.81%
O=c1c2ccccc2c(-c2ccc(F)cc2)nn1-c1ccc(C(F)(F)F)cc1 3.3%
CC[C@]12c3[nH]c4cc(CCC(=O)N(C)C)ccc4c3CCN1C(=O)[C@@H](CC(=O)NCCCN(C)C)C[C@@H]2C(=O)N1CCN(C(=O)c2ccco2)CC1 -0.34%
CN=C(Nc1cccc(S(=O)(=O)N2CCOCC2)c1)c1ccccc1 -9.42%
O=C(C[C@@H]1C/C=C\CCC(=O)OC[C@@H]2CCCN2C1=O)NCCO -5.06%
CC1CCN(C(=O)CCNC(=O)c2ccccc2)CC1 19.5%
COc1ccc(Br)cc1CN(C)C(=O)C1CC(=O)N(C2CCCC2)C1 (configuration not stated) -4.98%
CC(C)CC1NC(=O)c2cc(Cl)ccc2-n2c1nc1ccccc1c2=O (configuration not stated) -4.01%
COc1ccc2nc3n(c(=O)c2c1)-c1cc(C)ccc1C(=O)NC3Cc1ccc(O)cc1 (configuration not stated) 3.32%
COc1cc(/C=C/C(=O)Nc2ccc(OC)c(S(=O)(=O)N3CCOCC3)c2)ccc1OCC#N -10.6%
CN(C)C(=O)CCc1ccc2c3c([nH]c2c1)[C@]1(C)[C@@H](C(=O)N2CCCCC2)C[C@H](CC(=O)NCCC2=CCCCC2)C(=O)N1CC3 -5.25%
Cc1cc(C(=O)NNC(=O)c2ccccc2O)c(C)o1 20.4%
CC(C)N(C(=O)[C@H]1C[C@H](CC(=O)NCCC2=CCCCC2)C(=O)N2CCc3c([nH]c4cc(CCC(=O)N(C)C)ccc34)[C@]12C)C(C)C -2.05%
COc1ccccc1N(CC(=O)Nc1ccc(C)cc1Cl)S(=O)(=O)c1cccs1 -6.31%
CCC(C)c1ccc(NC(=O)COC(=O)C2CCCC2)cc1 (configuration not stated) 22.8%
C=CCC[C@@H](Cc1ccc(F)cc1)C(=O)OC[C@@H](C)NC(=O)[C@H](CC=C)CC(=O)N(CCO)Cc1ccccc1 -7.01%
CCN(CC(=O)NC(C)C)C(=O)c1cc(S(=O)(=O)N2CCCCC2)ccc1N1CCCCC1 -0.998%
Cc1nn(-c2ccccc2)c(Cl)c1C(=O)Nc1ccccc1 10%
CC(=O)N(O)CCCCCNC(=O)CCC(=O)N(O)CCCCCNC(=O)CCC(=O)N(O)CCCCCNC(=O)CCC(=O)O -0.988%
COc1ccccc1N(CCOc1ccccc1)S(=O)(=O)c1ccccc1 4.72%
CC1O[C@H](OC2C(COC3OC(CO)C(O)[C@H](O)C3O)OC(OC3CC[C@]4(C)C(CC[C@@]5(C)[C@@H]4C=C[C@]46OC[C@@]7(CCC(C)(C)C[C@H]74)C(O)C[C@@]56C)C3(C)C)C(O)C2O)C(O)C(O)C1O (some centres not stated) 0.455%
C=CC[C@@H](Cc1ccc(F)cc1)C(=O)OC[C@H]1CCCN1C(=O)[C@H](CC=C)CC(=O)N(CCO)Cc1ccccc1 2.23%
O=C(C[C@H]1C[C@H](C(=O)N2CCOCC2)[C@@]2(CCC3CCCC3)c3[nH]c4ccc(Cl)cc4c3CCN2C1=O)NCc1ccco1 -4.21%
Cc1nc2cc(-c3ccc(F)cc3)nn2c(N2CCOCC2)c1C 15.1%
O=C(COC(=O)c1ccncc1)Nc1ccc2c(c1)OCO2 0.759%
CCCCC[C@@H]1C=C(C(=O)O)[C@H](c2ccc(C#N)cc2)N1S(=O)(=O)c1ccc(C)cc1 -8.31%
Nc1ncnc2c1ncn2[C@@H]1O[C@H](CNS(=O)(=O)c2ccc(-c3ccno3)s2)[C@@H](O)[C@H]1O -6.9%
O=C(Cn1cc(C(F)(F)F)ccc1=O)Nc1ccc2c(c1)OCCO2 -1.81%
Cc1ccc(CNC(=O)Cn2cnc3c(NCc4ccccc4)ncnc32)o1 -1.49%

Potency, active:
CC1CCCN(c2ccc(C(=O)NCCc3ccccc3)cn2)C1 (configuration not stated) 35.5 µM
COc1cccc(/C(C)=N/Nc2ncc(Cl)cc2Cl)c1 5.01 µM
O=C(/C=C/c1ccc2c(c1)OCCO2)c1ccc(O)cc1 22.4 µM
COc1ccc(/C=C(\C#N)c2c[nH]c3ccccc23)cc1 31.6 µM
